{
  "source": "ChEMBL document CHEMBL2218924",
  "about": "“A broad activity screen in support of a chemogenomic map for kinase signalling research and drug discovery” (Biochem J, 2013)",
  "data": [
    {"molecular_target": "T1, Ephrin type-B receptor 1 (Homo sapiens) (UniProt P54762)", "T1 sequence (whole entry)": "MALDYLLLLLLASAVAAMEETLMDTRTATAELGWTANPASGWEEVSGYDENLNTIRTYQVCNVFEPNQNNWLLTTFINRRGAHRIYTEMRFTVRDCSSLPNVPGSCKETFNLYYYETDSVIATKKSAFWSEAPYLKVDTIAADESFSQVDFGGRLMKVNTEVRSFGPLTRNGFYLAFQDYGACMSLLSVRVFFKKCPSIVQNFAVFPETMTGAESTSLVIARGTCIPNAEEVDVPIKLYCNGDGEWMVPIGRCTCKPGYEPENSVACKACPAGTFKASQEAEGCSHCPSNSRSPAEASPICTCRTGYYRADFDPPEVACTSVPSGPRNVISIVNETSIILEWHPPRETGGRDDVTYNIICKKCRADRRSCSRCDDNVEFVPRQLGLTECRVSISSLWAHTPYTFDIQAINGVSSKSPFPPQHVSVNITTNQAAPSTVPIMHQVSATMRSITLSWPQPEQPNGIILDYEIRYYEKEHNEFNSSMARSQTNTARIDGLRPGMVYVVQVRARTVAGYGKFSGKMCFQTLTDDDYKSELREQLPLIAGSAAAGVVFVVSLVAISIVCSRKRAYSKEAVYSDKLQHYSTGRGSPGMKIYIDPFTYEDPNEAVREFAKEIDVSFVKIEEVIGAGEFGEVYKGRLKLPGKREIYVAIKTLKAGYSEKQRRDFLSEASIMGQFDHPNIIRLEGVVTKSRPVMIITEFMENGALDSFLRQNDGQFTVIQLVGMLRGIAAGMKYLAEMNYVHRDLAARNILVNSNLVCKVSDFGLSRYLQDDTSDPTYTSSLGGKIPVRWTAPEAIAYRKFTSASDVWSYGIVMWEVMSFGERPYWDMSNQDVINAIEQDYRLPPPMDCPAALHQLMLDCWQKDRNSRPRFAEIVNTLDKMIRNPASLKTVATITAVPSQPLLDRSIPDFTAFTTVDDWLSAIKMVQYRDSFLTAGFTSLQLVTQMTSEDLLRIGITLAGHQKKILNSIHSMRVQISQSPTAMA", "details": "at 1 µM", "units": {"residual activity": "%"}, "values": [
      {"smiles": "COc1ccc2c(c1)c(C1=C(c3c[nH]c4ccccc34)C(=O)NC1=O)cn2CCCN(C)C", "residual activity": 80},
      {"smiles": "COc1cc2nccc(Oc3ccc(NC(=S)NC(=O)c4ccccc4C)cc3)c2cc1OC", "residual activity": 86},
      {"smiles": "CCN(CC)CCNC(=O)c1c(C)[nH]c(/C=C2\\C(=O)Nc3ccc(Cl)cc32)c1C", "residual activity": 64},
      {"smiles": "Cn1c2ccccc2c2c3c(c4c5ccccc5n(CCC#N)c4c21)CNC3=O", "residual activity": 63},
      {"smiles": "O=c1cc(N2CCOCC2)oc2c1ccc1ccccc12", "residual activity": 95},
      {"smiles": "Nc1ncnc2c1c(-c1ccc(Oc3ccccc3)cc1)cn2C1CCCC1", "residual activity": 90},
      {"smiles": "COc1cc2nccc(Oc3ccc(NC(=O)Nc4cc(C)on4)c(Cl)c3)c2cc1OC", "residual activity": 1},
      {"smiles": "O=C1Cc2c([nH]c3ccc(Br)cc23)-c2ccccc2N1", "residual activity": 98},
      {"smiles": "CC(C)c1nn(-c2c(Cl)cccc2Cl)c2nc(Cc3ccc(OCCO)cc3)[nH]c(=O)c12", "residual activity": 90},
      {"smiles": "COc1cc2c(cc1OC)-c1n[nH]c(Nc3cccc(F)c3)c1C2", "residual activity": 83},
      {"smiles": "COc1cc2ncnc(Nc3cccc(Cl)c3)c2cc1OC", "residual activity": 84},
      {"smiles": "O=c1cc(N2CCNCC2)oc2c(-c3ccccc3)cccc12", "residual activity": 100},
      {"smiles": "O=C1NC(=O)c2c1c1c3ccccc3[nH]c1n1cncc21", "residual activity": 90},
      {"smiles": "CCCCc1c(-c2ccc(OC)cc2)[nH]c2nccnc12", "residual activity": 61},
      {"smiles": "Cn1sc(=O)n(Cc2ccccc2)c1=O", "residual activity": 90},
      {"smiles": "CCCC(=O)Oc1ccc2[nH]c(C(=O)c3cc4ccccc4[nH]3)cc2c1", "residual activity": 82},
      {"smiles": "CC(C)(C)n1nc(Cc2cccc3ccccc23)c2c(N)ncnc21", "residual activity": 13},
      {"smiles": "CCCCc1c(-c2ccc(O)cc2)[nH]c2nccnc12", "residual activity": 64},
      {"smiles": "CN(C)S(=O)(=O)c1ccc2c(c1)/C(=C/c1cc3c([nH]1)CCCC3)C(=O)N2", "residual activity": 73},
      {"smiles": "O=C(O)/C=C/c1cc(Br)c(Br)c(Br)c1Br", "residual activity": 101},
      {"smiles": "NC(=O)Nc1sc(-c2ccc(F)cc2)cc1C(N)=O", "residual activity": 11},
      {"smiles": "O=C1Nc2ccc(Cl)cc2/C1=C/c1cc(Cl)c(O)c(Cl)c1", "residual activity": 94}
    ]},
    {"molecular_target": "T1, Ephrin type-B receptor 1 (Homo sapiens)", "details": "at 10 µM", "units": {"residual activity": "%"}, "values": [
      {"smiles": "COc1ccc2c(c1)c(C1=C(c3c[nH]c4ccccc34)C(=O)NC1=O)cn2CCCN(C)C", "residual activity": 53},
      {"smiles": "COc1cc2nccc(Oc3ccc(NC(=S)NC(=O)c4ccccc4C)cc3)c2cc1OC", "residual activity": 70},
      {"smiles": "CCN(CC)CCNC(=O)c1c(C)[nH]c(/C=C2\\C(=O)Nc3ccc(Cl)cc32)c1C", "residual activity": 24},
      {"smiles": "Cn1c2ccccc2c2c3c(c4c5ccccc5n(CCC#N)c4c21)CNC3=O", "residual activity": 63},
      {"smiles": "O=c1cc(N2CCOCC2)oc2c1ccc1ccccc12", "residual activity": 89},
      {"smiles": "Nc1ncnc2c1c(-c1ccc(Oc3ccccc3)cc1)cn2C1CCCC1", "residual activity": 70},
      {"smiles": "COc1cc2nccc(Oc3ccc(NC(=O)Nc4cc(C)on4)c(Cl)c3)c2cc1OC", "residual activity": -1},
      {"smiles": "O=C1Cc2c([nH]c3ccc(Br)cc23)-c2ccccc2N1", "residual activity": 76},
      {"smiles": "CC(C)c1nn(-c2c(Cl)cccc2Cl)c2nc(Cc3ccc(OCCO)cc3)[nH]c(=O)c12", "residual activity": 84},
      {"smiles": "COc1cc2c(cc1OC)-c1n[nH]c(Nc3cccc(F)c3)c1C2", "residual activity": 43},
      {"smiles": "COc1cc2ncnc(Nc3cccc(Cl)c3)c2cc1OC", "residual activity": 24},
      {"smiles": "O=c1cc(N2CCNCC2)oc2c(-c3ccccc3)cccc12", "residual activity": 105},
      {"smiles": "O=C1NC(=O)c2c1c1c3ccccc3[nH]c1n1cncc21", "residual activity": 74},
      {"smiles": "CCCCc1c(-c2ccc(OC)cc2)[nH]c2nccnc12", "residual activity": 61},
      {"smiles": "CCCC(=O)Oc1ccc2[nH]c(C(=O)c3cc4ccccc4[nH]3)cc2c1", "residual activity": 108},
      {"smiles": "CC(C)(C)n1nc(Cc2cccc3ccccc23)c2c(N)ncnc21", "residual activity": 0},
      {"smiles": "O=C1C(Cl)=C(N2C(=O)CCC2=O)C(=O)c2ccccc21", "residual activity": 93},
      {"smiles": "O=C(CCCc1ccc(-c2ccccc2F)cc1)Nc1ccc(O)cc1", "residual activity": 98},
      {"smiles": "CCCCc1c(-c2ccc(O)cc2)[nH]c2nccnc12", "residual activity": 22},
      {"smiles": "CN(C)S(=O)(=O)c1ccc2c(c1)/C(=C/c1cc3c([nH]1)CCCC3)C(=O)N2", "residual activity": 64},
      {"smiles": "O=C(O)/C=C/c1cc(Br)c(Br)c(Br)c1Br", "residual activity": 89},
      {"smiles": "NC(=O)Nc1sc(-c2ccc(F)cc2)cc1C(N)=O", "residual activity": 0},
      {"smiles": "O=C1Nc2ccc(Cl)cc2/C1=C/c1cc(Cl)c(O)c(Cl)c1", "residual activity": 86}
    ]}
  ]
}
